{
  "source": "PubChem BioAssay (NCATS)",
  "key": {"[1]": {"experiment": "Cell Viability - LYMP1-002 - Assay at 24 hr (AID 993)", "conditions": "LYMP1-002 lymphoblastoid cells viability; series mostly up to 92.2 µM", "procedure,_shortened": "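Cells plated 2500/well, 5 hr 37 C; compounds added, 24 hr 37 C; CellTiter-Glo added, 30 min RT; luminescence read. Tetraoctylammonium bromide positive control. Hill-equation AC50.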"}, "[2]": {"experiment": "Cell Viability - LYMP1-002 - Assay at 40 hr (AID 994); further: nearly all actives have a fitted effect of over 60% in size", "conditions": "LYMP1-002 lymphoblastoid cell viability; series mostly up to 92.2 µM", "procedure,_shortened": "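Luminescent ATP signal served as the viability readout, with decreases taken as toxicity. Cells were treated with compounds across a concentration range for 40 hours at 37 C, and AC50 values came from standard Hill modeling.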"}, "[3]": {"experiment": "qHTS Assay for Lipid Storage Modulators (AID 1519; calls by dose curve)", "conditions": "Drosophila S3 cells, BODIPY lipid droplet/cell ratio, laser cytometry, cells loaded with oleic acid", "procedure,_shortened": "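Cells seeded at 5,000 per well were treated with compounds over a concentration series and loaded with oleic acid (400 uM, as added). Lipid droplet fluorescence (488 nm excitation, 500-530 nm channel) was read by laser-scanning cytometry and normalized to 20 uM Triacsin C.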"}, "[4]": {"target": "alpha-glucosidase (Oryza sativa, rice) (UniProt Q653V4)", "experiment": "Counterscreen for Glucocerebrosidase Inhibitors: qHTS Assay for Rice alpha-Glucosidase at pH 5.0 (AID 997)", "conditions": "rice alpha-glucosidase enzyme activity; series mostly up to 76.9 µM", "procedure,_shortened": "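Rice alpha-glucosidase (4 nM final) with 400 uM 4-methylumbelliferyl-alpha-D-glucopyranoside in citrate buffer pH 5.0, 20 min at room temperature, stopped at pH 10; fluorescence 365/440 nm, compounds 0.7 nM–77 uM, AC50 from Hill fits.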"}, "[5]": {"target": "Alpha-galactosidase (Coffea arabica) (UniProt Q42656)", "sequence (Q42656 whole entry, looked up)": "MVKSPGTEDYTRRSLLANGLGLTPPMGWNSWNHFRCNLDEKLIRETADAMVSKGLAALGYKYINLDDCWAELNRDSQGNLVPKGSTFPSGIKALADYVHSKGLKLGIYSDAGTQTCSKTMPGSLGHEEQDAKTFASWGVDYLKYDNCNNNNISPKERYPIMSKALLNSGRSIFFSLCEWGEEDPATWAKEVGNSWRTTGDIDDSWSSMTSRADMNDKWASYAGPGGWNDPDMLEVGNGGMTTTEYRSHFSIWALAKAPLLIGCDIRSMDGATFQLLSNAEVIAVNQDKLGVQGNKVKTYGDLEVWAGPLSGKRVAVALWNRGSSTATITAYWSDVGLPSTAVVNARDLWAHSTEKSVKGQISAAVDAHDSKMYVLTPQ", "experiment": "Counterscreen for Glucocerebrosidase Inhibitors: qHTS Assay for Coffee Bean alpha-Galactosidase at pH 5.9 (AID 998)", "conditions": "coffee bean alpha-galactosidase enzyme assay; series mostly up to 76.9 µM", "procedure,_shortened": "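Green coffee bean enzyme (2 nM final) was incubated with compounds (0.7 nM–77 uM) and 4-methylumbelliferyl alpha-D-galactopyranoside (80 uM) in citrate buffer pH 5.9, 20 min at room temperature. High-pH stop; fluorescence 365/440 nm; AC50 from Hill fits.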"}, "[6]": {"experiment": "Validation of Assay for Modulators of Lamin A Splicing (AID 1459; active means well fitted curve in the direction sought with a large enough effect in the signal ratio; the % refers to the signal ratio;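 further: cells exposed to compound for two days before reading; ratio rise marks activators and ratio drop marks inhibitors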)", "conditions": "Lamin A splicing dual RFP/GFP fluorescence reporter; series mostly up to 9.22 µM", "procedure,_shortened": "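Splicing correction is reported by an EGFP-containing lamin A minigene in stably transfected S3 HeLa cells, while DsRed2 controls for viability and nonspecific signal. Cells are exposed to compounds for 48 hrs before the GFP over RFP ratio is taken.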"}, "[7]": {"target": "DNA repair nuclease/redox regulator APEX1 (Homo sapiens) (UniProt P27695)", "sequence (P27695 whole entry, looked up)": "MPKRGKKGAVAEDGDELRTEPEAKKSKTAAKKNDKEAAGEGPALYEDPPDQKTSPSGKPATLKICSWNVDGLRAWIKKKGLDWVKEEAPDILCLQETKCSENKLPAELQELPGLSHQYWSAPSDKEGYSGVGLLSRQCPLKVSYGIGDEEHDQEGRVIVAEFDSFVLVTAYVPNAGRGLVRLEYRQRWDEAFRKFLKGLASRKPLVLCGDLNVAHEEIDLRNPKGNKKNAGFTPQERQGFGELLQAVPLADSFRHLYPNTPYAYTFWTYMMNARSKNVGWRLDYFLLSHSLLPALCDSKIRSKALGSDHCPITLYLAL", "experiment": "qHTS Validation Assay for Inhibitors of the Human Apurinic/apyrimidinic Endonuclease 1 (APE1) (AID 1705;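 further: TAMRA fluorescence gain over two minutes as APE1 cuts a quenched THF abasic duplex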)", "conditions": "purified APE1 endonuclease activity, fluorescence, titration; series mostly up to 57.1 µM", "procedure,_shortened": "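Endonuclease activity of human APE1 is followed as dequenching when the enzyme incises a tetrahydrofuran abasic site in a short duplex labelled 5'-TAMRA/3'-BHQ-2 (50 nM final), after 15 min enzyme–compound preincubation at room temperature.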"}, "[8]": {"experiment": "Counterscreen for APE1 Inhibitors: Fluorescent Dye Displacement Validation Assay (AID 1707)", "conditions": "fluorescent dye displacement from DNA; series mostly up to 57.1 µM", "procedure,_shortened": "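Thiazole Orange displacement from dsDNA: 250 nM ThO with 50 nM TAMRA-labelled abasic-site (tetrahydrofuran) duplex in 50 mM Tris-HCl pH7.5, 50mM NaCl, 2 mM MgCl2, 0.01% Tween-20. Loss of endpoint fluorescence (ex 480 nm, em 540 nm) flags DNA binders.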"}, "[9]": {"target": "Endonuclease 4 (Escherichia coli (strain K12)) (UniProt P0A6C1)", "experiment": "Counterscreen for APE1 Inhibitors: qHTS Validation Assay for Inhibitors of Endonuclease IV (AID 1708)", "conditions": "E. coli endonuclease IV, DNA cleavage fluorescence; series mostly up to 57.1 µM", "procedure,_shortened": "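Concentration-response counterscreen run identically to the APE1 assay: 15 min room-temperature preincubation of 2 nM enzyme with compound, reaction started with 50 nM quenched abasic DNA, progress taken from kinetic fluorescence.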"}, "[10]": {"experiment": "qHTS for differential inhibitors of proliferation of Plasmodium falciparum line 7G8 (AID 1815);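 further: parasite growth measured after three days of incubation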", "conditions": "Plasmodium falciparum 7G8 proliferation inhibition; series mostly up to 28.7 µM"}, "[11]": {"conditions": "measured here: cell count channel max response"}, "[12]": {"conditions": "measured here: lipid channel max response"}},
  "note": "Values joined by “and” are separate entries in the source; they are usually repeats but may differ in a detail not shown here. Equal entries are not always repeated. Records with an inconclusive call do not appear. Entries that show only a call come without a potency. Active and inactive are the calls of the source. Unless noted, the call rests on the fitted dose curve; in most records, active means well fitted curve in the direction sought with a large enough effect; inconclusive means small, poorly fitted or top-dose-only effect, or another doubt; inactive means no such curve, though single readings can be large; an effect the other way counts as inactive or inconclusive.",
  "data": [
    {"molecule": "COc1cc(OC)c(OC)cc1C=O", "values": [
      {"measurement": "Potency", "setting": "[1]", "result": "inactive"},
      {"measurement": "Potency", "setting": "[2]", "result": "inactive"},
      {"measurement": "activity change, negative = inhibition", "setting": "[3]; at 57.5 µM (top of the series)", "result": "10.2% (inactive)"},
      {"measurement": "max response", "setting": "[3]; [11]", "result": 14.2, "unit": "%"},
      {"measurement": "max response", "setting": "[3]; [12]", "result": 28.2, "unit": "%"}
    ]},
    {"molecule": "NCCc1ccc(O)cc1", "values": [
      {"measurement": "Potency", "setting": "[1]", "result": "inactive"},
      {"measurement": "Potency", "setting": "[2]", "result": "inactive"},
      {"measurement": "outcome", "setting": "[4]", "result": "inactive"},
      {"measurement": "outcome", "setting": "[5]", "result": "inactive"},
      {"measurement": "outcome", "setting": "[6]", "result": "inactive"},
      {"measurement": "Potency", "setting": "[7]", "result": "inactive"},
      {"measurement": "outcome", "setting": "[8]", "result": "inactive"},
      {"measurement": "outcome", "setting": "[9]", "result": "inactive"},
      {"measurement": "Potency", "setting": "[10]", "result": "inactive"}
    ]},
    {"molecule": "c1ccc2c(c1)sc1ccccc12", "values": [
      {"measurement": "activity change, negative = inhibition", "setting": "[3]; at 57.5 µM (top of the series)", "result": "7.62% (inactive)"},
      {"measurement": "max response", "setting": "[3]; [11]", "result": -5.03, "unit": "%"},
      {"measurement": "max response", "setting": "[3]; [12]", "result": 4.45, "unit": "%"}
    ]},
    {"molecule": "CNC(C)(C)Cc1ccccc1", "values": [
      {"measurement": "activity change, negative = inhibition", "setting": "[3]; at 25.7 µM (top of the series)", "result": "-3.38% (inactive)"},
      {"measurement": "activity change, negative = inhibition", "setting": "[3]; at 57.5 µM (top of the series)", "result": "12% (inactive)"},
      {"measurement": "max response", "setting": "[3]; [11]", "result": "-19% and 14.2%"},
      {"measurement": "max response", "setting": "[3]; [12]", "result": "-21.7% and 31.6%"}
    ]},
    {"molecule": "O=c1oc2ccccc2c(O)c1Cc1c(O)c2ccccc2oc1=O", "values": [
      {"measurement": "activity change, negative = inhibition", "setting": "[3]; at 25.7 µM (top of the series)", "result": "0.983% (inactive)"},
      {"measurement": "max response", "setting": "[3]; [11]", "result": -11.3, "unit": "%"},
      {"measurement": "max response", "setting": "[3]; [12]", "result": -10.4, "unit": "%"}
    ]},
    {"molecule": "CC(C)N(CCC(C(N)=O)(c1ccccc1)c1ccccn1)C(C)C", "note": "(stereo not drawn)", "values": [
      {"measurement": "outcome", "setting": "[6]", "result": "inactive"},
      {"measurement": "activity change, negative = inhibition", "setting": "[3]; at 57.5 µM (top of the series)", "result": "4.57% (inactive) and -1.93% (inactive) and 1.94% (inactive)"},
      {"measurement": "max response", "setting": "[3]; [11]", "result": "23.6% and -10.4% and -17.4%"},
      {"measurement": "max response", "setting": "[3]; [12]", "result": "33.6% and -11% and -15.7%"},
      {"measurement": "Potency", "setting": "[7]", "result": "inactive"},
      {"measurement": "outcome", "setting": "[8]", "result": "inactive"},
      {"measurement": "outcome", "setting": "[9]", "result": "inactive"},
      {"measurement": "Potency", "setting": "[10]", "result": "inactive"}
    ]},
    {"molecule": "C=C(C)[C@H]1CN[C@H](C(=O)O)[C@H]1CC(=O)O", "values": [
      {"measurement": "activity change, negative = inhibition", "setting": "[3]; at 57.5 µM (top of the series)", "result": "0.0201% (inactive)"},
      {"measurement": "max response", "setting": "[3]; [11]", "result": -9.16, "unit": "%"},
      {"measurement": "max response", "setting": "[3]; [12]", "result": -9.1, "unit": "%"},
      {"measurement": "Potency", "setting": "[7]", "result": "inactive"},
      {"measurement": "outcome", "setting": "[8]", "result": "inactive"},
      {"measurement": "Potency", "setting": "[10]", "result": "inactive"}
    ]}
  ]
}
